SMILES strings stand for the structures. The panel holds about 83,000 compounds, 20% with a hit somewhere; the sample as a whole holds those more often.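 96-well plates, one dose, 48 hours. Percent growth reported; active if below 10.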 Unmarked numbers belong to inactive results. Calls of active or inactive are those of the source.

The assay relates to HL-60(TB) leukemia. Put plainly: NCI-60 one-dose screen, 48 h (100 = growth as untreated, 0 = no growth, -100 = all killed). The following applies: 10 µM unless noted.
In the case of `O=[N+]([O-])c1ccc(S(=O)(=O)OCCCCOS(=O)(=O)c2ccc([N+](=O)[O-])cc2)cc1`, the growth is 101%.

For `CCN(CC)C(=O)CCCCCn1c2ccccc2c2c3c(c4c5ccccc5[nH]c4c21)C(=O)N(O)C3=O`, the growth was 21.8%.

`OC(CBr)CCBr` (stereo not given): the growth was 103%.

On to `COc1cc(-c2nc3c(ncc4ccc(=O)n(-c5ccccc5)c43)s2)cc(OC)c1OC`, for which the growth is 94.1%.

For `CNC(=O)c1c(NC(=O)c2ccc(C(C)(C)C)cc2)sc2c(CN(C)C)c(O)ccc12`, the growth was -33% (active).

As to `COc1ccc2c(c1)C(=O)/C(=C/c1ccc(OCC(=O)Nc3nccs3)cc1)O2`, the growth is -84.2% (active).

In the case of `C=C1C(=O)O[C@H]2[C@H]1CC/C(C=Nc1c(N)cc(F)cc1Br)=C\CC[C@@]1(C)O[C@@H]21`, the growth is 37.1%.

Consider `CCN1CCN(c2cc(C)nc(N(CCCNc3ccnc4cc(Cl)ccc34)Cc3ccc4c(c3)OCO4)n2)CC1`, for which the growth is -67.3% (active).

For the compound `NCCCNc1nc2ccccc2c2c(=O)c3cc(Cl)ccc3sc12`, the growth is -56.8% (active).

Consider `CC(=O)OCC1OC(OC2=C(CC=C(C)C)C(=O)c3ccccc3C2=O)C(OC(C)=O)C(OC(C)=O)C1OC(C)=O` (stereo not given), for which the growth is -36.7% (active).

Regarding `Cc1oc2c(C)c3oc(=O)cc(C)c3cc2c1CCl`, the growth was 70.8%.

`C#CCO[C@H]1CC[C@H](OCC#C)[C@@H]2[C@H]1[C@H]1C[C@@H]3[C@@]4(C)CCC[C@@](C)(C(=O)OC)[C@@H]4CC[C@@]23C=C1C(C)C`: the growth is 78.1%.

Turning to `COc1cc(OCc2cccc(-c3ccc(C(O)c4nccs4)cc3)c2C)cc(OC)c1C=O` (stereo not given), the growth was 43.5%.

As for `CC(=O)Oc1ccc(Br)cc1C(=O)O`, the growth was 101%.

On to `COc1ccc(Cc2cnc(NC(=O)c3sc4ccccc4c3Cl)s2)cc1`, for which the growth is -50.3% (active).

On to `COc1ccc(-c2nn(-c3cccc(NC(=O)Nc4cc(C(F)(F)F)cc(C(F)(F)F)c4)c3)cc2-c2ccncc2)cc1Cl`, for which the growth is -25.4% (active).

On to `COc1ccc([C@H]2c3[nH]c4ccccc4c3C[C@H]3C(=O)N(CCCCCCC(=O)NO)CC(=O)N23)cc1`, for which the growth is 5.31% (active).

As to `S=C(NCc1ccccc1)N1CCC(CCCC2CCN(C(=S)NCc3ccccc3)CC2)CC1`, the growth was 89.7%.

As for `CC(C)C[C@H](NC(=O)CCn1ccc2ccccc2c1=O)B(O)O`, the growth was 28.1%.

For the compound `N#CCCN1C/C(=C/c2ccc(Cl)cc2)C(=O)/C(=C/c2ccc(Cl)cc2)C1`, the growth is -16.5% (active).

For `C=CC(=O)Nc1ccc2ncnc(Nc3cccc(NS(=O)(=O)CCC)c3Cl)c2c1`, the growth is 80.7%.

As to `O=C(O)C(/C=C/c1ccco1)=N\Nc1nc(-c2ccc(Cl)cc2)cs1`, the growth is 52.2%.

Turning to `O=[N+]([O-])c1c(F)cccc1Nc1cccc(F)c1`, the growth was 100%.

In the case of `C=C1C(=O)O[C@H]2[C@H]1CC/C(Cn1cc(-c3cc(C(F)(F)F)cc(C(F)(F)F)c3)nn1)=C\CC[C@@]1(C)O[C@@H]21`, the growth is -49.1% (active).

`CC(=O)CC(c1ccccc1)c1c(C)[nH]c2ccccc12` (stereo not given): the growth is 107%.

Regarding `CN1CCN(CCCOc2cccc3nc(Nc4ccc(F)c(F)c4)ccc23)CC1`, the growth is 38.8%.

Take `O=C(NOC1OC(CO)C(O)C(O)C1O)Nc1ccccc1` (stereo not given): the growth is 74.5%.

In the case of `COc1ccc(C(=O)c2cc3c(N)c(C(=O)Nc4ccc(Cl)cc4)sc3nc2C)cc1`, the growth was 62.9%.

Take `COc1ccc(Cl)cc1Nc1nc(C(F)(F)F)ccc1C(=O)N/N=C/c1ccc([N+](=O)[O-])cc1`: the growth is -10.8% (active).

With `COc1cccc(C(=O)NC(c2ccc(C)cc2)c2cc(Cl)c3cccnc3c2O)c1` (stereo not given), the growth is 4.15% (active).

For `O=NC1CC=CCC1c1ccccc1` (stereo not given), the growth is 92.6%.

`N=c1sc2ccccc2n1CC(=O)O`: the growth was 114%.

In the case of `Brc1ccc(-c2csc(Nc3ccccn3)n2)cc1`, the growth was 79.2%.

Consider `O=C(NC1CCCCC1)c1ccc(Cl)cc1`, for which the growth is 92.8%.

For the compound `Cc1ccc(-c2cc(-c3nnc(SCC(=O)c4ccccc4)o3)c3ccccc3n2)cc1`, the growth is 103%.

As for `COc1ccc2ccccc2c1/C=N/N1CCCCC1`, the growth was 94.3%.

As to `CN1CCN(c2ccc3nc(/N=C/c4ccc5sc(-c6ccc([N+](=O)[O-])cc6)nc5c4)sc3c2)CC1`, the growth is 109%.

For `O=C(CNC1CCCCC1)Nc1ccc(-c2nc3ccccc3s2)cc1`, the growth is 66.8%.

Turning to `COc1ccc2[nH]c(=O)c(CN3CCN(c4nccc(-c5ccc(Cl)cc5)n4)CC3)cc2c1`, the growth was 90.1%.

Turning to `CCOC(=O)c1c2c(n(-c3ccc(C#N)cc3)c1-c1ccccc1)C=CCC2`, the growth is 82.9%.
